The results in this text go back to PubChem BioAssay AID1486 (The Scripps Research Institute Molecular Screening Center, 2009).

The whole screen tested about 220,000 compounds, of which about 2,400 (1.1%) were called active. The entries come from a sample that favours actives as a whole. Values without a mark were called inactive.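 How the source made its calls: active means inhibition above a per-campaign cutoff, the mean inhibition of all tested compounds plus 3 SD (cut at about 27% in these data); inactive means the rest.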

The assay in a line: growth loss in parental Ba/F3 cells – cell-based, murine pro-B, CellTiter-Glo luminescence, counter-screen for JAK2V617F inhibitor project (AID 1486).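 Further: 0% = DMSO wells and 100% = JAK Inhibitor I control wells.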 The conditions noted are these: Ba/F3 parental viability, CellTiter-Glo ATP luminescence; at 5.6 µM; stronger effect = higher value. In general terms: Cellular ATP, detected with luciferase, serves as a proxy for viable cell number.
In general, inhibition refers to the relative decrease from the control value, in per cent. For `COc1ccccc1/C=N\Nc1cc(C)nc(-n2nc(C)cc2C)n1`, the inhibition was 7.87%. Take `Cc1nnc(CN(C)Cc2cn[nH]c2-c2ccc(-c3ccccc3)cc2)o1`: the inhibition was 3.87%. On to `CCN(CC)CCn1c(N)c(S(=O)(=O)c2ccccc2)c2nc3ccccc3nc21`, for which the inhibition was 5.27%.

On to `CCOn1c(SC(C)C)nc2ccccc2c1=O`, for which the inhibition is 3.34%. As for `N#C/C(=C\c1ccc(N2CCOCC2)o1)C(=O)N1CCOCC1`, the figure is 4.08%; as for `c1ccc(-n2ncc3c(N4CCCC4)ncnc32)cc1`, 2.78%. Turning to `CC1(C)CC(N2CCN(C(c3ccccc3)c3ccccc3)CC2)=CC(=[N+]2CCCCC2)C1`, the inhibition is 88.5% (active).

As for `Cc1cc(NCc2cccnc2)no1`, the inhibition was 1.06%. Next, `Cn1c(-c2ccc(F)cc2)cnc1SCC(=O)NNC(=O)Cc1ccccc1`: 1.6%; `CCCC(=O)Nc1nc2ccc(NC(=O)c3cccnc3)cc2s1`: 6.39%; `CC[C@H]1CN2CCc3cc(OC)c(OC)cc3[C@@H]2C[C@@H]1C[C@H]1NCCc2cc(OC)c(OC)cc21`: 100% (active).

Regarding `CC1=C(C)CC(C(=O)NNC(=O)c2csc3c2CCC(C(C)(C)C)C3)C(C(=O)O)C1` (stereo not given), the inhibition is 4.65%. Take `Cc1ccc(/C=N/NC(=O)COc2ccccc2-c2ccccc2)cc1`: the inhibition is 83.4% (active).

Take `COc1ccc(OCCC(=O)c2ccc(OC)cc2)cc1`: the inhibition is -3.65%. With `CC(C)c1cc(CN2CCOCC2)cc(C(C)C)c1O`, the inhibition is -1.01%.

For the compound `CCN1CCN(C(c2cccnc2)c2cc(Cl)c3cccnc3c2O)CC1` (stereo not given), the inhibition was 4.4%. `Cc1cc(N/N=C\c2ccc(Br)cc2)nc(-n2nc(C)cc2C)n1`: the inhibition was 0.24%.

On to `Cc1cc(Oc2ccccc2)nc(N2CCOCC2)n1`, for which the inhibition is 2.47%. Next, `COc1cc(/C=C2/C(=O)ON=C2C)ccc1OCc1cccc(F)c1`: 59.9% (active); `COc1cc2c(cc1OC)CN(C(=O)c1ccc(S(=O)(=O)N3CCCCCC3)cc1)CC2`: 10%; `Cc1cc(OCCN2CCCC2)ccc1C(C)C`: 1.72%. Turning to `Cc1cc2cc(CNC(=O)c3cccs3)ccc2[nH]1`, the inhibition is 39% (active).

For the compound `Cc1ccc(C(=O)COc2cccc(NC(=O)c3ccco3)c2)cc1`, the inhibition was 95.5% (active). Take `CC1Cc2ccccc2N1CC(=O)Nc1ccc2c(c1)OC(F)(F)O2` (stereo not given): the inhibition was 4.14%. Turning to `Cc1ccc2nc(C)cc(N/N=C/c3ccc(F)cc3)c2c1`, the inhibition is 8.42%. As for `CN(C(=O)COc1ncnc2c1cnn2-c1ccccc1)C1CCCCC1`, the figure is -1.06%. Turning to `O=C(/C=C/c1ccc(OCc2c(F)cccc2Cl)cc1)N1CCOCC1`, the inhibition was 67.9% (active). As to `CCOC(=O)CN1C(=O)N[C@@H](c2ccc(Br)cc2)C(C(C)=O)=C1C`, the inhibition was 3.53%. `CCN(CC)c1ccc(/C=N/Nc2nc(C)cc(C)n2)c(O)c1`: the inhibition is 3.74%. Take `Cc1ccc(C)c2[nH]c(=O)c(CCNC(=O)c3cccs3)cc12`: the inhibition is 6.4%. Next, `Cc1noc(C)c1C(=O)OCC(=O)/C=C1\N(C)c2ccccc2C1(C)C`: 4.98%; `O=C(Nc1ccc2c(c1)OCCO2)c1cnccn1`: 4.31%. Take `CCOc1ccc(S(=O)(=O)Nc2ccc(S(=O)(=O)Nc3cc(OC)ccc3OC)cc2)cc1`: the inhibition was 5.24%. Consider `O=C1CCCC(O)=C1C=NCCc1ccccc1`, for which the inhibition was 42.9% (active). Turning to `COc1cc(OC)nc(S(C)(=O)=O)n1`, the inhibition was -0.84%.

As to `O=C(COc1ccccc1F)NNC(=O)c1ccc(N2CCCCC2)c([N+](=O)[O-])c1`, the inhibition is 2.6%. In the case of `CSc1ccc(/C=N/NC(=O)c2cccc(Cl)c2)cc1`, the inhibition was 1.81%. With `CCOC(=O)C1CCN(C(=O)/C=C/c2cc(OC)c(OC)c(OC)c2)CC1`, the inhibition was 2%. Turning to `Cc1cc(C(=O)CSc2nc(N)cc(=O)[nH]2)c(C)n1CCc1ccc(Cl)cc1`, the inhibition was 6.39%.

Take `CCNc1nc(-c2cc3ccccc3o2)cs1`: the inhibition is 3.67%. For the compound `COc1ccc(-c2csc(NC3OC(=O)c4ccccc43)n2)cc1` (stereo not given), the inhibition is -1.11%. In the case of `COn1c(=O)c(=O)n(OC)c2ccccc21`, the inhibition is 3.35%. As for `CCOC(=O)c1ccc(NC(=O)Cn2cnc3cc(C)c(C)cc32)cc1`, the figure is 58.4% (active); as for `CCCOc1ccc(NC(=O)C2OC3OC(C)(C)OC3C3OC(C)(C)OC23)cc1` (stereo not given), 4.19%; as for `c1ccc(Cc2cc[n+](Cc3ccccc3)cc2)cc1`, 71.7% (active). Take `CCN1/C(=C\c2ccc3ccccc3[n+]2CC)Sc2cc(C)ccc21`: the inhibition is 88.7% (active).

Consider `COc1ccc(C(=O)NC(=S)Nc2ccc(N3CCCC3)cc2)cc1OC`, for which the inhibition was 3.89%. Next, `Cc1cc(C)n(-c2nc(C(F)(F)F)nc3ccccc23)n1`: 7.14%; `COc1ccc(Nc2cc(C)nc(-n3nc(C)cc3C)n2)cc1`: 78% (active); `CCn1c(SCC(=O)Nc2ccc(C)cc2)nc2nc3c(cc2c1=O)CCCC3`: 1.35%.

As to `CC(C)CCN1CCN(Cc2cn[nH]c2C2CCCCC2)CC1CCO` (stereo not given), the inhibition is 5.24%. Turning to `CC1CCCCN1S(=O)(=O)c1ccc(C(=O)Nc2nnc(-c3cccs3)o2)cc1` (stereo not given), the inhibition is 34.1% (active). For `N=C1/C(=C/c2cccn2-c2cccc([N+](=O)[O-])c2)C(=O)N=C2SC=CN12`, the inhibition was 3.29%. For the compound `CCOC(=O)CSC1=C(C#N)C(c2sccc2C)CC(=O)N1` (stereo not given), the inhibition was 81.7% (active). `CC1=NOC(=O)/C1=C\c1ccccc1`: the inhibition is -2.02%.

Take `CCOC(=O)C1CN(S(=O)(=O)c2ccc(F)cc2)C1`: the inhibition is 0.24%. Regarding `CC(O)C(NS(=O)(=O)c1ccc(Cl)cc1)C(=O)OCc1cc([N+](=O)[O-])cc2c1OCOC2` (stereo not given), the inhibition is 4.65%. As to `COc1ccc(Cl)cc1CSc1ncn[nH]1`, the inhibition is -3.75%. On to `CNC(=O)c1csc(Cc2c(Cl)sc3ccc(Cl)cc23)n1`, for which the inhibition is -0.25%. With `CCCOC(=O)c1[nH]c2c(c1C)C(=O)CC(c1cc(OC)c(OC)c(OC)c1)C2` (stereo not given), the inhibition is 41.3% (active). As to `COC(=O)C1=C(NC(=O)C(C)(C)C)CCS1`, the inhibition is -0.46%. As for `Cc1ccc(-c2nn(-c3ccccc3)cc2CN(Cc2ccccc2)C(=O)CCC(=O)O)o1`, the inhibition is 6.11%. In the case of `CCO/C=C1\C(=O)N(c2ccc(OCC)cc2)C(=O)c2ccccc21`, the inhibition is 0.91%. As to `COc1ccc(NC(=O)C(CC(C)C)NS(=O)(=O)c2ccc3c(c2)CCN3C(C)=O)cc1OC` (stereo not given), the inhibition was 1.81%. Next, `CCOC(=O)c1ccc(NC(=S)N2CCCC2)cc1`: 0.86%. For `O=C(O)Cc1csc(NC(=O)CSc2nnnn2-c2ccc(O)cc2)n1`, the inhibition is -4.21%. Regarding `CCOc1ccc(N2C(=O)CN(c3cccc4ccccc34)C2=S)cc1`, the inhibition is 80.4% (active). As for `Cc1cccc(NC(=S)N2CCCC(c3nc4ccccc4[nH]3)C2)c1` (stereo not given), the figure is 5.36%; as for `COc1cc(OC)cc(C(=O)N[C@H](C(=O)Nc2nc3ccccc3[nH]2)C(C)C)c1`, 16.4%. For the compound `CCOc1ccc(-c2nc(N)ncc2-c2ccccc2OC)c(O)c1`, the inhibition was -0.51%. For the compound `CCOc1ccccc1C(=O)NCc1ccco1`, the inhibition is 4.63%. Regarding `Cc1ncoc1C(=O)N1CCCC(C(=O)c2ccc3c4c(cccc24)CC3)C1` (stereo not given), the inhibition was 5.56%. With `COc1ccc(C2C=C(c3ccc(Br)cc3)Nc3nc(NS(C)(=O)=O)nn32)cc1` (stereo not given), the inhibition is -0.92%. As for `Cc1cc(C(=O)CSc2nc(N)cc(=O)[nH]2)c(C)n1-c1cccc(F)c1`, the figure is 4.66%; as for `CC(=O)Nc1ccc(Nc2c3ccccc3nc3ccccc23)cc1`, 97.3% (active). Next, `O=c1cc(O)c(-c2cccc(C(F)(F)F)c2)c(Cl)[nH]1`: 13.5%. As to `CN(CC(=O)Nc1cccc(F)c1)CC(=O)Nc1cccc([N+](=O)[O-])c1`, the inhibition is 3.37%.

On to `Cc1ccc(Oc2ccc(N)cc2)cc1`, for which the inhibition was 2.65%.

On to `COC(=O)c1sccc1NC(=O)CC1C(=O)NCCN1C(=O)Nc1ccc(F)cc1F` (stereo not given), for which the inhibition was -2.58%. Take `Cc1ccc(-c2nc(SCC(=O)Nc3ccccc3OC(F)F)c3c(C)c(C(=O)O)sc3n2)cc1`: the inhibition was 1.45%. Next, `COc1cc(/C=N\Nc2ccc([N+](=O)[O-])cn2)ccc1OCC(=O)O`: 10.2%; `COc1ccc(NC(=S)NCCNC(C)=O)cc1`: 3.11%; `COc1ccc(Nc2cc(=O)oc3ccccc23)cc1`: 50.9% (active). Turning to `COC(=O)C1CCN(C(=O)c2cc(=O)[nH]c3ccccc23)CC1`, the inhibition is 5.12%. As for `CN(Cc1ccccc1)Cc1ccccc1F`, the figure is 10.4%; as for `C/C(=N/Nc1nc(-c2ccccc2)c(CC(=O)O)s1)c1ccccc1`, 2.81%. As to `COc1cc(OC)c(OC)cc1/C=N/Nc1ncnc2c1[nH]c1ccc(C)cc12`, the inhibition is -0.75%.

For `Cc1nc(/N=C(\N)NC(=O)NC2CCCCC2)nc2ccccc12`, the inhibition is 4.49%. As to `Cc1cc(=O)[nH]c(SCC(=O)Nc2ccc(Br)cc2)n1`, the inhibition was -7.26%.

For `Cc1ccc(N=C2NC(=O)c3cccc([N+](=O)[O-])c32)cc1`, the inhibition is 2.95%. `Cc1cc(Cl)ccc1C(=O)C1CCCN(C(=O)CCN2CCCO2)C1` (stereo not given): the inhibition was 0.61%. Take `CC(=O)Nc1cccc(OCC(=O)/C=C2\N(C)c3ccccc3C2(C)C)c1`: the inhibition was 44.2% (active). For the compound `CNC(=O)COc1ccc(S(=O)(=O)Nc2ccccc2)cc1`, the inhibition is 0.46%. `O=c1cc(-c2ccccc2)[nH]c2cc(F)ccc12`: the inhibition was 72.4% (active).

Turning to `Cc1cc(NC(=O)CN2C(=O)NC(C)(CCc3ccccc3)C2=O)no1` (stereo not given), the inhibition was -0.49%.
